# Reference: PubChem BioAssay (EPA / NIEHS)
# Records with an inconclusive call do not appear. Calls of active or inactive are those of the source. Rule for the calls, unless noted: active = hit-call score of the fitted dose curve at least 0.9, where 1 is the maximum; inconclusive = response in the unintended direction; inactive = score below 0.9.
# How the values were obtained:
# [1] = test system: Sodium/Iodide Symporter (NIS), SLC5A5 (gene 6528); assay: CPHEA_Stoker_NIS_Inhibition_RAIU: CPHEA's Radioactive Iodide Uptake (RAIU) Assay for Sodium/Iodide Symporter (NIS) Inhibition, Stoker and Laws Labs (AID 2283841)
# How it was run: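 Iodide uptake through human NIS is measured in an engineered HEK293T line. Cells take up 125I (329pM final) for 2 hours at room temperature alongside chemicals at 0.001–100uM. Retained radioactivity is counted, and the signal is expressed against DMSO controls.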
# [2] = CPHEA_Stoker_NIS_Cytotoxicity: Cytotoxicity Assessment for CPHEA's Radioactive Iodide Uptake (RAIU) Assay for Sodium/Iodide Symporter (NIS) Inhibition, Stoker and Laws Labs (AID 2283897);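 for AC50: active means loss of ATP signal versus DMSO meaning cytotoxicity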
# How it was run: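 ATP luminescence (Cell Titer Glo) measured viability, with loss of signal normalized to DMSO controls. Cells: hNIS-HEK293T-EPA, seeded 40 hours prior. Dosing: 0.001–100uM, 2 hours, room temperature, uptake buffer pH 7.4.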
# [3] = CEETOX_H295R_11DCORT_noMTC: CeeTox H295R High-throughput Steroidogenesis Assay for 11-Deoxycortisol (11DCORT), maximum tolerated concentration (MTC) filtered results only (AID 2283911; active = hit-call score of the fitted dose curve at least 0.9, where 1 is the maximum; inactive = score below 0.9); conditions: actives raise or lower the signal
# How it was run: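 Forskolin-primed (10 uM, 48 h) H295R adrenal cells are dosed for 48 h at 0.1% DMSO; medium 11-deoxycortisol is quantified by LC-MS/MS against a 7-point standard curve, with activity fitted in both directions versus DMSO.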
# [4] = CEETOX_H295R_OHPREG_noMTC: CeeTox H295R High-throughput Steroidogenesis Assay for OH-Pregnenolone (OHPREG), maximum tolerated concentration (MTC) filtered results only (AID 2283912; active = hit-call score of the fitted dose curve at least 0.9, where 1 is the maximum; inactive = score below 0.9); conditions: actives raise or lower the signal
# How it was run: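 Steroidogenesis in H295R cells (OECD 456, modified): after 48 h forskolin priming and 48 h chemical treatment, secreted 17alpha-hydroxypregnenolone is measured by HPLC-MS/MS. Activity is fitted in both directions against DMSO; concentrations are not filtered by MTT-based MTC.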
# [5] = ATG_M_61_XSP2: Attagene TRANS-FACTORIAL Multi-Species (XSP2) HepG2 Assay for M61 Transcription Factor (Internal Marker) (AID 2283835; active = hit-call score of the fitted dose curve at least 0.9, where 1 is the maximum; inactive = score below 0.9;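 note: reporter mRNA of an internal background marker read by RT-PCR and capillary electrophoresis; active means a rise in signal above the DMSO baseline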)
# How it was run: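 First, HepG2 cells are transfected with reporter units under GAL4-UAS control. Next, chemicals are applied for 24 h. Then total RNA is reverse-transcribed, amplified, fluorescently labelled and sized by capillary electrophoresis, with gain of signal scored against DMSO.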
# [6] = target: zebrafish Thyroid Hormone Receptor beta (TRb), thrb (gene 30607) (UniProt Q9PVE4); assay: ATG_zfTRb_XSP2: Attagene TRANS-FACTORIAL Multi-Species (XSP1) HepG2 Assay for zebrafish Thyroid Hormone Receptor beta (TRb) (AID 2283836)
# Chain of zebrafish Thyroid Hormone Receptor beta (TRb), thrb (gene 30607) (Q9PVE4 whole entry, looked up, the tested form may be a part): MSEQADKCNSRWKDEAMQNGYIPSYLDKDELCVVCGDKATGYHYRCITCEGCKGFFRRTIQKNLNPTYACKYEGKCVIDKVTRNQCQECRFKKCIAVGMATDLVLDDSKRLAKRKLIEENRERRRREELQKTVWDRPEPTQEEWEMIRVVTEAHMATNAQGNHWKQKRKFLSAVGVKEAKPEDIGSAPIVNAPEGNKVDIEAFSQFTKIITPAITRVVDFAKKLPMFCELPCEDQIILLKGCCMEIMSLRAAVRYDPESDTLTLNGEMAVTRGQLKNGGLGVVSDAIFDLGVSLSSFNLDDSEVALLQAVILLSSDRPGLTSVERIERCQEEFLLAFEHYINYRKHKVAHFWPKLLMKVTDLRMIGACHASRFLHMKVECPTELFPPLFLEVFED
# How it was run: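 HepG2 cells transiently transfected with chimeric zebrafish TRb-GAL4 reporter units, dosed 24 h with 3 nM 6-alpha-fluorotestosterone and 1.5 nM norgestrel present. Reporter mRNA quantified by RT-PCR and capillary electrophoresis; gain fitted against DMSO.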
# [7] = target: human Thyroid hormone Receptor alpha (TRa), THRA (gene 7067) (UniProt P10827); assay: ATG_hTRa_XSP2: Attagene TRANS-FACTORIAL Multi-Species (XSP2) HepG2 Assay for human Thyroid hormone Receptor alpha (TRa) (AID 2283838)
# Chain of human Thyroid hormone Receptor alpha (TRa), THRA (gene 7067) (P10827 whole entry, looked up, the tested form may be a part): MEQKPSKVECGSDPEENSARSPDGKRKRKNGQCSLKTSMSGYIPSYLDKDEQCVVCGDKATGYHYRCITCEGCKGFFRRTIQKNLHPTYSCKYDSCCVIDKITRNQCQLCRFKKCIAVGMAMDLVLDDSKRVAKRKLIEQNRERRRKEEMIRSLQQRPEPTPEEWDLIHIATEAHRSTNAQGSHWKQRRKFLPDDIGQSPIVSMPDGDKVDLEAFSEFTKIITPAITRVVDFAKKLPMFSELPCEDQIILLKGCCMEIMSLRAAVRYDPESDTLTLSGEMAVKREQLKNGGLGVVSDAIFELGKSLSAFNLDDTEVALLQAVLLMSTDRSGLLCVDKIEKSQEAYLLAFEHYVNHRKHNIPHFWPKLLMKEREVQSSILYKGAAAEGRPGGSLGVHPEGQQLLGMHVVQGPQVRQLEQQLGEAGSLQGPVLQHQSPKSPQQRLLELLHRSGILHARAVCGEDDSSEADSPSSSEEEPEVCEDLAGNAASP
# How it was run: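 HepG2 cells were transiently transfected with GAL4-UAS reporter units for chimeric human TRa-Gal4 and dosed for 24 hours, with 3 nM 6-alpha-fluorotestosterone and 1.5 nM norgestrel present. Reporter mRNA was quantified by RT-PCR, FAM labelling and capillary electrophoresis, with gain of signal fitted versus DMSO.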
# [8] = test system: turtle Thyroid Hormone Receptor, alpha (TRa), gene 101949057; assay: ATG_trTRa_XSP2: Attagene TRANS-FACTORIAL Multi-Species (XSP1) HepG2 Assay for turtle Thyroid Hormone Receptor, alpha (TRa) (AID 2283834);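 note: hits raise reporter mRNA over the DMSO baseline so AC50 marks activators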
# How it was run: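 Multiplexed TRANS reporter assay; HepG2 carrying NR-Gal4 constructs treated 24 h. mRNA of the GAL4-UAS reporter quantified via labelled RT-PCR fragments on a genetic analyzer, vs DMSO negative control.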
# [9] = target: frog Thyroid hormone Receptor alpha (TRa), thra-a (gene 397942) (UniProt P15204); assay: ATG_frTRa_XSP2: Attagene TRANS-FACTORIAL Multi-Species (XSP2) HepG2 Assay for frog Thyroid hormone Receptor alpha (TRa) (AID 2283839)
# Chain of frog Thyroid hormone Receptor alpha (TRa), thra-a (gene 397942) (P15204 whole entry, looked up, the tested form may be a part): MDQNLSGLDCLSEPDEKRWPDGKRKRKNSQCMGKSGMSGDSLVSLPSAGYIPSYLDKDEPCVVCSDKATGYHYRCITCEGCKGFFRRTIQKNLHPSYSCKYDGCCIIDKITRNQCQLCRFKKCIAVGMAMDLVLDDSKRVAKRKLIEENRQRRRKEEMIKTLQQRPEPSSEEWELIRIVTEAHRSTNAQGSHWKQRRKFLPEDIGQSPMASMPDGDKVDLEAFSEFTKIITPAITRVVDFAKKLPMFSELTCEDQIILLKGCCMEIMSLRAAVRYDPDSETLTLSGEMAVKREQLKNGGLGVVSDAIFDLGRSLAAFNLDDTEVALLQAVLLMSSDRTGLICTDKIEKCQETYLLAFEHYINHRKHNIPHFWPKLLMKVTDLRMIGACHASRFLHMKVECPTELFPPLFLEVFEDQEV
# How it was run: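 Chimeric frog TRα-GAL4 activity in human liver cells measures reporter transcript induction 24 h post-dose. Detection uses RT-PCR, HpaI-digested labelled products and fluorescence capillary electrophoresis; DMSO serves as negative control.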
# [10] = target: human Thyroid hormone Receptor beta (TRb), THRB (gene 7068) (UniProt P10828); assay: ATG_hTRb_XSP2: Attagene TRANS-FACTORIAL Multi-Species (XSP2) HepG2 Assay for human Thyroid hormone Receptor beta (TRb) (AID 2283840);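 note: actives raise reporter mRNA so potency reflects agonist-like gain of signal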
# Chain of human Thyroid hormone Receptor beta (TRb), THRB (gene 7068) (P10828 whole entry, looked up): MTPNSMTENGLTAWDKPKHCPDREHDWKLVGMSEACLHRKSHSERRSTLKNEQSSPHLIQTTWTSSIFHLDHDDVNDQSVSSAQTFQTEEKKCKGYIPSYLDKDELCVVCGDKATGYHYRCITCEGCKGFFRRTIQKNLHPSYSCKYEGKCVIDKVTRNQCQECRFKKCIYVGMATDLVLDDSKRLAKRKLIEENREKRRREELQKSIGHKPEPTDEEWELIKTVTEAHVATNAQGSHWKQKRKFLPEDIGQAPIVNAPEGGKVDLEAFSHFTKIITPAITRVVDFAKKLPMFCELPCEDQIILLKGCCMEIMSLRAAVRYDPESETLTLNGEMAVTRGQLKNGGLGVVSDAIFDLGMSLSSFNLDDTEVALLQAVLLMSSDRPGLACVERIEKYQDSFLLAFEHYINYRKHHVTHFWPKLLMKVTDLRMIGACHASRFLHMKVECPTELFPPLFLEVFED
# How it was run: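 Gain-of-signal reporter transcription, referenced to DMSO, was measured in transiently transfected HepG2 after 24 h exposure; labeled RT-PCR products were resolved by capillary electrophoresis. Assay medium included 3 nM 6-alpha-fluorotestosterone and 1.5 nM norgestrel.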
compound,measurement,setting,value
CCN=C1C=CC(=C(c2ccc(N(CC)CC)cc2)c2ccc(N(CC)CC)cc2)c2ccccc21,AC50,[1],0.553 µM (active)
same,AC50,[2],10 µM (active)
FC(F)(F)C(F)(F)C(F)(F)C(F)(F)C(F)(F)C(F)(F)C(F)(F)CCI,AC50,[1],3.31 µM (active)
OCC(F)(F)C(F)(F)C(F)(F)C(F)(F)C(F)(F)C(F)(F)CO,outcome,[1],inactive
OCC(O)CC(F)(F)C(F)(F)C(F)(F)C(F)(F)C(F)(F)C(F)(F)C(F)(F)C(F)(F)F (centres undefined),outcome,[1],inactive
O=C(F)C1(F)C(F)(F)C(F)(F)C(F)(F)C(F)(F)C1(F)F,outcome,[1],inactive
OCCCC(F)(F)C(F)(F)C(F)(F)C(F)(F)C(F)(F)C(F)(F)C(F)(F)C(F)(F)F,outcome,[1],inactive
CCC(Cc1c(I)cc(I)c(N)c1I)C(=O)O (centres undefined),outcome,[1],inactive
same,outcome,[2],inactive
CCCCCCCCCCCCC[N+](C)(C)Cc1ccccc1,AC50,[1],11.2 µM (active)
same,outcome,[2],inactive
CCN(CCO)S(=O)(=O)C(F)(F)C(F)(F)C(F)(F)C(F)(F)C(F)(F)C(F)(F)C(F)(F)C(F)(F)F,outcome,[1],inactive
CCCCCCCC/C=C\CCCCCCCC(=O)N(C)CC(=O)O,outcome,[2],inactive
CCCCCCCCCc1ccc(OCCO)cc1,AC50,[1],7.03 µM (active)
same,AC50,[2],24.3 µM (active)
CC(C)(C)c1cc(CCC(=O)NCCCCCCNC(=O)CCc2cc(C(C)(C)C)c(O)c(C(C)(C)C)c2)cc(C(C)(C)C)c1O,outcome,[3],inactive
same,outcome,[4],inactive
OCCCCC(F)(F)C(F)(F)C(F)(F)C(F)(F)F,outcome,[1],inactive
OCC(F)(F)C(F)(F)C(F)(F)C(F)(F)C(F)(F)C(F)(F)C(F)(F)C(F)(F)CO,AC50,[1],18.3 µM (active)
O=C(c1ccccc1)c1ccc(O)cc1O,outcome,[5],inactive
same,outcome,[6],inactive
same,outcome,[7],inactive
same,outcome,[1],inactive
same,outcome,[2],inactive
C=CC(=O)OCCC(F)(F)C(F)(F)C(F)(F)C(F)(F)F,outcome,[1],inactive
CCN=c1cc2oc3cc(NCC)c(C)cc3c(-c3ccccc3C(=O)OCC)c-2cc1C,AC50,[1],3.23 µM (active)
same,AC50,[2],30.8 µM (active)
CC(C)Nc1ccc(NC(C)C)c2c1C(=O)c1ccccc1C2=O,outcome,[1],inactive
same,AC50,[2],15.3 µM (active)
NS(=O)(=O)C(F)(F)C(F)(F)C(F)(F)C(F)(F)C(F)(F)C(F)(F)F,outcome,[1],inactive
CCCCCCCCCCCCCC[P+](CCCC)(CCCC)CCCC,AC50,[1],9.92 µM (active)
same,AC50,[2],15.9 µM (active)
O=S(=O)(Cl)C(F)(F)C(F)(F)C(F)(F)C(F)(F)C(F)(F)C(F)(F)C(F)(F)C(F)(F)F,AC50,[1],16.9 µM (active)
O=C1C=CC(=O)N1c1ccccc1,AC50,[1],9.92 µM (active)
same,AC50,[2],81.6 µM (active)
C[C@]12CC[C@H]3C(=CCc4cc(O)ccc43)[C@@H]1CCC2=O,outcome,[8],inactive
same,outcome,[5],inactive
same,outcome,[6],inactive
same,outcome,[7],inactive
same,outcome,[9],inactive
same,outcome,[10],inactive
same,outcome,[1],inactive
same,outcome,[2],inactive
CCCCCCCCn1sc(Cl)c(Cl)c1=O,AC50,[1],9.92 µM (active)
same,outcome,[2],inactive
Nc1c(Br)cc([N+](=O)[O-])cc1Br,outcome,[3],inactive
same,outcome,[4],inactive
O=S(=O)(OCC(F)(F)F)C(F)(F)C(F)(F)C(F)(F)C(F)(F)F,outcome,[1],inactive
O=C(O)CCC(F)(F)C(F)(F)C(F)(F)C(F)(F)C(F)(F)C(F)(F)C(F)(F)F,outcome,[1],inactive
COCCOCCC[Si](C)(O[Si](C)(C)C)O[Si](C)(C)C,AC50,[1],19.4 µM (active)
same,outcome,[2],inactive
CCc1cc(Cc2cc(CC)c(N)c(CC)c2)cc(CC)c1N,AC50,[1],20 µM (active)
same,outcome,[2],inactive
C=CC(=O)OCC(F)(F)C(F)(F)C(F)(F)COC(=O)C=C,outcome,[1],inactive
